Reference: ChEMBL document CHEMBL4513216, “Probing the Open Global Health Chemical Diversity Library for Multistage-Active Starting Points for Next-Generation Antimalarials” (ACS Infect Dis, 2020)
Hit rate of the full screen: of about 69,000 compounds, about 8,600 (12%) showed an effect of 50% or more. Shown is part of a subset that was picked to be rich in strong results.

tested on: Plasmodium berghei; test: Screen against P. berghei liver stage (PbLuc), transformed with Luciferase, at 10uM; assay type: functional, HepG2; settings: tested at 10 uM

Structure (SMILES) | INHIBITION
Cc1noc(-c2cccnc2N(C)Cc2cc(C)on2)n1 | 50.8%
Cc1ccc(C)c(OCC(=O)NC2CCN(c3ccccn3)CC2)c1 | -43.2%
CCc1noc(CN2CCN(C(=O)OC(C)(C)C)C(C)C2)n1 (stereo not drawn) | 20.4%
COc1cccc2ccc(N3CCC(O)(c4ccc(C)cn4)CC3)nc12 | -44.2%
O=C(Nc1cccnc1)c1nn(C2CCS(=O)(=O)C2)c2c1CCCC2 (stereo not drawn) | 36.6%
CC(NC(=O)CSCC#N)c1cccc(Cl)c1 (stereo not drawn) | -29.7%
CC(c1cccc(Cl)c1)N(C)CCS(=O)(=O)CCC(N)=O (stereo not drawn) | 37.8%
Cc1nn(CCN2CCSCC2)cc1CNCc1ccccn1 | 23.5%
Clc1ccccc1-c1cc(CNc2ncnc3c2CCNCC3)no1 | 88.2%
CC(C)(C)c1cnc(CN2CCC(NC(=O)NC3CCCCC3)CC2)o1 | 60.8%
Cc1noc(C)c1S(=O)(=O)N1CCc2nc(C3CCNCC3)ncc2C1 | 34%
O=C(NCCc1ccc(F)cc1)NC1CCCc2c1cnn2CCO (stereo not drawn) | 18.3%
CC(NCc1cccs1)c1ccc(OCc2nccn2C)cc1 (stereo not drawn) | 63.8%
CN(C)c1cc(C(=O)NCc2cccnc2-n2cncn2)ccn1 | 83.7%
c1cncc(CN2CCn3cc(CN4CCCCC4)nc3C2)c1 | 35.8%
Cc1cc(NC(=O)N2CCN(C)CC2C)n(Cc2ccccc2)n1 (stereo not drawn) | 43.4%
O=C(c1nn[nH]c1Nc1ccc(Cl)cc1)N1CCSCC1 | 11.8%
CCN(Cc1ccoc1)C(=O)NC1CCN(CC2CC2)C1 (stereo not drawn) | 19.3%
COc1cc(CN2CCN(c3cccc(OC)c3)C(=O)C2)cc(OC)c1 | 58.5%
COc1ccc2[nH]cc(-c3ccnc(NC4CCCC4)n3)c2c1 | 90.1%
Fc1cnc(N2CCO[C@H]3CN(CC4CCC4)C[C@H]32)nc1 | 12.2%
CCc1nc(CN2CC(C(=O)OC)O[C@H](C)C2)cs1 (stereo partly drawn) | 30.3%
CC(C)(C)NCc1ccc(OCc2ccc3c(c2)OCCO3)cc1 | -47.8%
COc1ccc(OC)c(C(C(=O)O)N2CCSCC2)c1 (stereo not drawn) | 17%
CN(C)C(C)(C)CNCc1c[nH]nc1-c1cc2ccccc2o1 | 36.9%
Cn1ncc2c1CCCC2NCc1cccc(F)c1 (stereo not drawn) | 4.71%

Structure (SMILES) | INHIBITION
CCCC(NC(=O)c1cncc(C)c1)c1nnn[nH]1 (stereo not drawn) | 23.5%
O=C(NCCc1csc(-c2ncccn2)n1)c1cnn2c1CCCC2 | -52.5%
CCCn1cc(-c2cc(-c3cnc(OC)nc3)c(C#N)c(N)n2)c(C)n1 | 25.1%
CCN1CCN(C(=O)c2cccc(CN3CCOCC3)c2)CC1 | -14.8%
CCC(CC)NCC(C)Oc1cccnc1 (stereo not drawn) | 54.6%
O=C(Nc1cccnc1-n1cc(Cl)cn1)C1CC1 | 41.5%
COCc1noc(Cn2c(C3CC3)nc3ccccc32)n1 | 39.2%
Cc1ccc(NS(=O)(=O)c2cnn(-c3ccccc3)c2)c(C(=O)O)c1 | 22.5%
Cn1cc(CN2CCC3(CCN(c4cnn(C)c4)C3=O)C2)cn1 (stereo not drawn) | 14.8%
COc1ccc(S(=O)(=O)N[C@H]2CN(C(C)=O)C[C@@H]2C(C)C)cc1F | 17.7%
Cc1cc(=O)n(CC(=O)NCC2CCCO2)c(-c2ccc(F)cc2)n1 (stereo not drawn) | 50.1%
COc1ccc(OC)c(C(O)CNC(=O)Nc2cccnc2OC)c1 (stereo not drawn) | 17.4%
Cc1nc(N2CCOCC2)nc2c1CCN(c1nccs1)CC2 | 37.8%
Cc1nnc(CN(C)C2CCN(CCc3ccccn3)CC2)o1 | 21.5%
CC(C)Cn1cc(NC(=O)N2CCCC2)cn1 | -37.8%
Cc1nc(C)n(CC2CCCN(CCOc3cccc(F)c3)C2)n1 (stereo not drawn) | 48.4%
O=C1CC[C@H]2[C@H](CCN2c2ncc(F)cn2)N1c1cccnc1 | 0.542%
CCC(=O)N1CCCCC1c1nc(O)c2c(n1)CN(C(=O)C1CC1)CC2 (stereo not drawn) | 34.65%
O[C@@H]1CN(CC2=Cc3cc(Cl)ccc3OC2)CC[C@H]1N1CCCCCC1 | 31.9%
O=C1CO[C@H]2CN(C3CCOCC3)C[C@H]2N1Cc1ccc(F)cc1 | 4.82%
COc1ccc2c(c1)C(C(=O)N(C)CCc1cnn(C)c1)CC(=O)N2 (stereo not drawn) | 82.3%
CC(C(=O)Nc1cccc(C(F)(F)F)c1)N(C)CCN1CCOCC1 (stereo not drawn) | 35.2%
Cn1cccc1C(=O)N1CCCC1c1ccc(CN2CCOCC2)cn1 (stereo not drawn) | 13.7375%
O=C(NCCCO)c1cc(-c2cc[nH]n2)n2ccccc12 | 15.4%
Cc1csc(NC(=O)C2(C)CN(C)CCO2)n1 (stereo not drawn) | 12.235%
CCC1CN(C(=O)CN2CCN(c3nccc(OC)n3)CC2)CCO1 (stereo not drawn) | -28.4%

Structure (SMILES) | INHIBITION
CCCNC(=O)c1cccc(CNCc2csc(CC)n2)c1 | 12.3%
O=C(c1ccncc1F)N1CC2CC1(C(=O)N1CCCC1)C2 | 58%
NC(=O)N1CCC2(CCN(C(=O)c3cccnc3)CC2)C1 | 86.5%
Cc1cnn(CC2CCCN2CC(=O)NC2CCOCC2)c1 (stereo not drawn) | 15.3%
O=C(c1ccno1)N1CC[C@@H]2O[C@H](COCCN3CCCC3)CC[C@@H]21 | 4.27%
CNC(=O)c1ccc2c(c1O)OC(C)(C)C2 | 30%
Cc1ccc(F)c(NCc2ccc(C(=O)N(C)C)[nH]2)c1 | -17.9%
c1cn(Cc2ccc(N3CCCN(C4CCCC4)CC3)nc2)cn1 | 13.5%
CC(c1ccc(Cl)cc1)N1CCN(CCNS(C)(=O)=O)CC1 (stereo not drawn) | 53.5%
Cc1ccnc(NCCNC(=O)C2CC3(CCNCC3)CN2C)c1 (stereo not drawn) | -17.9%
Cn1cc(CNC2CC3(CCN(CC4CC4)CC3)c3ccccc32)cn1 (stereo not drawn) | -40.4%
Brc1ccccc1-c1nnc(CNCCn2cccn2)o1 | 29.7%
O=C(C1CCOC1)N1CCN(CC(F)(F)F)c2ccccc21 (stereo not drawn) | 34.2%
CC(O)CN1CCN(C(=O)c2ccc(N3CCCC3)nn2)CC1 (stereo not drawn) | -43.5%
Cc1cccc(NC(=O)NCC2(N3CCOCC3)CCSC2)c1 (stereo not drawn) | 34.5%
CC(C)c1csc(C2CCCN(C(=O)c3ccc(=O)n(C)c3)C2)n1 (stereo not drawn) | 52.6%
O=C(c1[nH]nc(C2CC2)c1Cl)N1CCN(C2CC2)CC1 | 8.13%
CO[C@H]1CCN(C(=O)c2ccsc2)[C@@H]2CN(CC3CC3)C[C@H]12 | 0.112%
c1ccc(CN2CCN(Cc3cnc(C4CCCCO4)nc3)CC2)cc1 (stereo not drawn) | 10.9%
COCCc1noc(C2CCCN(c3ncnc4c3CCC4)C2)n1 (stereo not drawn) | 78.8%
CC(NC(=O)NCc1cc(Br)cs1)c1ccccn1 (stereo not drawn) | 82.6%
CCc1ccc(CN2C[C@@H](C)C3(CCN(CC(=O)N(C)C)C3=O)C2)o1 (stereo partly drawn) | 21.1%
CC(=O)N1CCc2c(nc(N(C)C)nc2NCCCn2ccnc2C)C1 | 71.3%
COC1(CNC(=O)c2ccc(F)c(F)c2)CCSC1 (stereo not drawn) | 29.6%
Cc1ccc(NC2CCN(C(=O)CCc3c(C)noc3C)CC2)nn1 | 7.12%
O=C(COCCOc1ccccc1)Nc1ccnn1CC1CCOC1 (stereo not drawn) | 69.9%

Structure (SMILES) | INHIBITION
CCc1nc(CN(C)C2CCN(CCn3cccn3)C2)no1 (stereo not drawn) | 14.1%
CN(Cc1ccccc1)C(=O)CCN1C[C@H](C2CC2)[C@@H](N(C)C)C1 | 14.9%
COc1ccc(Cl)cc1NCC(=O)NCc1cccnc1OC | -12.2%
CCCS(=O)(=O)CCN1CCN(C(C#N)c2ccccc2)CC1 (stereo not drawn) | -4.93%
CNC(=O)Cc1ccc(NC(=O)NC(C)C(C)C)cc1 (stereo not drawn) | -9.48%
O=C(Cn1ccc2cc(Br)ccc21)NC[C@@H]1CCCN2CCCC[C@H]12 | 58.3%
CC(=O)N(Cc1ncc(C(C)C)o1)C1CCN(CC2CCC2)C1 (stereo not drawn) | 32.65%
CC(C)c1nccn1-c1cccc(C2CCCN2S(=O)(=O)N(C)C)n1 (stereo not drawn) | 21.9%
Cc1cc2ccncc2n1CC1(O)CCN(C(=O)c2ccccn2)CC1 | 18.3%
CCN(Cc1cccs1)S(=O)(=O)N(C)C(C)C | 44.3%
CN(CCN1CCCC1)c1nccc(N2CCN[C@H]3CS(=O)(=O)C[C@H]32)n1 | 45.3%
CN(C)c1nc2c(c(N3CCCC4(CC3)CNC(=O)O4)n1)CCCC2 (stereo not drawn) | -26.8%
CSCc1cccc(S(=O)(=O)Nc2cc(C)on2)c1 | 8.7%
O=C(c1cc(C2CC2)on1)N1CCCC(n2cccn2)C1 (stereo not drawn) | 27.65%
Cc1cccc(COc2ccc(NC(=O)C(C)NC(N)=O)c(C)c2)c1 (stereo not drawn) | 61.3%
C1CC(c2noc(C3CC3)n2)N(Cc2nc(C3CC3)no2)C1 (stereo not drawn) | 2.3%
Cc1ccnc(C(=O)N2C[C@@H]3CN(S(C)(=O)=O)CCO[C@@H]3C2)c1 | 48.2%
Cc1nn(C)c(N(C)C)c1CNCC(O)COc1ccc(F)cc1 (stereo not drawn) | 0%
O=C(NCc1ccccc1Cn1cncn1)C1CCCCC1 | 30.6%
CC(=O)N1CC(=O)N(c2ccsc2)CC12CCN(Cc1ccoc1)C2 (stereo not drawn) | -3.58%
CN(Cc1ccco1)[C@@H]1CN(CC2CCOCC2)[C@@H]2CCCO[C@H]12 | 33.4%
Cc1nc(C)n(CC2CCCN(Cc3noc(C)n3)C2)n1 (stereo not drawn) | 56.6%
Cc1ccc(-c2n[nH]cc2CNCC2CCS(=O)(=O)C2)o1 (stereo not drawn) | -29.4%
CCc1ncc(C(=O)N(C)C2Cc3ccccc3C2)cn1 | -98.6%
Cc1nc(CN2CCC3(CC2)NC(=O)CC3c2ccccc2)cs1 (stereo not drawn) | 34.1%
